Screening results from PubChem.
The list is not random: actives were taken first. Their share in the collection is about 0.78%.
JMJD2C inh: inhibitors of human GASC-1 (JMJD2C) demethylase; GST-JMJD2C(1-420) H3K9me3 demethylation, DELFIA europium; Q9H3R0; 0.069% of 330,000 active; inhibition, % at 2.35 µM;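 active means more than half of a compound's replicate wells show inhibition beyond 50%, single wells judged on their own value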;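 further: signal counts dimethyl H3K9 product captured on neutravidin plate; 0% = median of DMSO wells and 100% = 0.3 times that DMSO median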
Target sequence (Q9H3R0 1-420 limits assumed): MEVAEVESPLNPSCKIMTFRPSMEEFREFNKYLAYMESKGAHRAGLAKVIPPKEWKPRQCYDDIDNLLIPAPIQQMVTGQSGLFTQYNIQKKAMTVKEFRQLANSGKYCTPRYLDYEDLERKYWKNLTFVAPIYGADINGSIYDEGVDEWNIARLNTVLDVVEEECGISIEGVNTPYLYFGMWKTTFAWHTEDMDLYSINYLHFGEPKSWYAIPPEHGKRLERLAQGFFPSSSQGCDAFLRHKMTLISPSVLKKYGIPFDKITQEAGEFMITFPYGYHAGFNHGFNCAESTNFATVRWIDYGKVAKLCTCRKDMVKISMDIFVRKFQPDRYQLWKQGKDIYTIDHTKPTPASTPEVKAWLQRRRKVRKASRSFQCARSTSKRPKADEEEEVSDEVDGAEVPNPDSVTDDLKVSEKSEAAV
PKA-R2B activ: PKA-R2B complex activation; PKA-R2B holoenzyme dissociation, Cy5-IP20 fluorescence polarization; R2B truncated from residue 108, S112A mutant; 0% DMSO only, 100% 113 µM cGMP; activation, % at 11.4 µM; P22694+P31323; 0.079% of 340,000 active;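 active means activation above a cutoff set at the mean over all compounds plus 3 SD, cut at about 18% in these data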;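 further: higher means more holoenzyme dissociation and a rise in polarization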
PolyA inhibitor: yeast polyadenylation inhibition; 0.02% of 300,000 active; activity score, % at 12 µM; S. cerevisiae SKY197-pL101 polyadenylation reporter, beta-gal luminescence; efflux-impaired pdr1/pdr3 knockout yeast; score 100 = 6 SD above DMSO;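 active means lowest replicate activity score at least 50, where 100 means six control SD above control mean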;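 further: yeast exposed to compound for 9 h at 30 °C; higher score means more reporter readthrough which indicates perturbed polyadenylation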
V-ATPase pHluor: yeast V-ATPase proton transport regulation by pHLuorin; AID 504577; 0.37% of 350,000 active; S. cerevisiae, pHLuorin cytosolic pH fluorescence; response, % at 10 µM; in the data active means response mostly above about 7.3%, no sharp cut-off; inactive means mostly below about 5.4%; further: actives read high
CR mimetic SO: yeast age-related superoxide inhibition as caloric restriction mimetic; S. cerevisiae aged cells, superoxide DHE fluorescence; hits give low values; superoxide response (% of plate mean), % at 10 µM; 0.18% of 330,000 active;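 active means superoxide response under a set limit, about three screen SD below normal, cut at about 65% in these data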;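 further: yeast aged for seven days with compound at 30 °C before DHE staining; 100% = average MFI of all compound-treated wells on the plate with controls excluded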
PKA-R1A act: activates the PKA-R1A holoenzyme complex; PKA-R1A dissociation, Cy5-IP20 fluorescence polarization; scaled: DMSO 0%, 113 µM cGMP 100%; activation, % at 11.4 µM; 0.083% of 340,000 active; AID 504707;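 active means percent activation above the mean of all tested compounds plus 3 SD, cut at about 19% in these data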;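 further: higher means more PKAc released from R1A so a rise in polarization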
V-ATPase pH SP: modulates yeast V-ATPase proton transport | AID 602197 | S. cerevisiae pHLuorin cytosolic pH | response, % at 10 µM | 2% of 980 active | shares compounds with V-ATPase pHluor; in the data active means response above about 24%;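 further: plate controls were vehicle wells for no effect and positive control wells for full effect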
Active calls of the source: *; u = inconclusive; x = not tested or not shown.

SMILES	JMJD2C inh	PKA-R2B activ	PolyA inhibitor	V-ATPase pHluor	CR mimetic SO	PKA-R1A act	V-ATPase pH SP
Cc1c(C(=O)OCC(=O)Nc2c(C)n(C)n(-c3ccccc3)c2=O)oc2ccccc12	-2.6	-2.7	13.3	-0.5	108.2	-12.2	x
O=C(O)C1CCC1C(=O)Nc1nc(-c2ccc(Cl)s2)cs1 (stereo not given)	-11.6	2.0	6.3	12.4*	127.6	-7.1	0.3
Cc1c(C)c2c(OCC(=O)N[C@@H](CC(C)C)C(=O)O)cc3c(c2oc1=O)CCC(C)(C)O3	-0.1	0.1	-1.4	4.3	94.1	0.4	x
N#CC(=C1CCCC1)c1nc(-c2ccccc2)cs1	38.0	1.9	-16.1	9.7*	95.2	-20.8	-4.0
Nc1ccc(C(=O)OCc2csc(-c3ccccc3)n2)cc1[N+](=O)[O-]	3.7	-12.9	10.7	10.0*	90.8	-2.6	-6.6
O=C(c1ccccc1)N1CCN(Cc2ccccc2Br)CC1	5.7	-0.8	x	-3.6	94.0	-4.7	x
COc1ccc(-c2cc3c(=O)n(CC(=O)Nc4ccc(Cl)cc4)nc(C)n3n2)cc1	-2.4	0.0	4.0	-3.4	106.1	-2.3	x
CCCNC(=O)Nc1ccc(NC(C)=O)cc1	-7.4	-12.8	1.8	-1.3	106.5	-4.9	x
Cc1cc(C)n(-c2nnc(NCc3ccc(Cl)cc3)nn2)n1	19.1	-12.8	-34.4	0.7	80.3	-2.1	x
Cc1cccn2c(=O)c(C(=O)NC3CCCCC3)c(O)nc12	-0.8	-6.3	0.2	-1.9	86.2	3.2	x
CC(=O)NC(CC(=O)OCC(=O)c1c(N)n(C)c(=O)n(C)c1=O)c1ccccc1 (stereo not given)	-11.7	-1.1	2.6	11.4*	104.4	-3.2	-1.0
CCC1S/C(=N/N=C/c2ccco2)N(Cc2ccccc2)C1=O (stereo not given)	3.3	x	-25.6	60.0*	80.7	x	1.6
CCCCN1C(=O)C(=O)N(CC(=O)N2CCc3ccccc32)C1=O	12.4	-8.7	x	-3.3	117.2	-1.3	x
FC(F)(F)c1cc(-c2ccco2)nc(NCc2cccnc2)n1	4.0	-1.3	-3.4	0.8	91.3	-10.2	x
COc1cccc(CNC(=O)CCC2CCCN(C(=O)c3ccc(C)nc3)C2)c1 (stereo not given)	3.1	1.9	-10.5	9.9*	96.4	-9.0	4.3
CCn1c(SCC(=O)Nc2nc3ccccc3s2)nnc1-c1ccc(Br)cc1	12.6	-0.6	1.2	15.4*	93.9	-7.0	1.2
COc1ccc(NC(=O)COc2cccc(-n3cnnn3)c2)cc1Cl	0.6	3.8	5.3	-3.8	107.2	8.2	x
COc1ccc(/C=C/C(=O)c2ccc(O)cc2)cc1	10.8	-11.7	6.4	9.3*	87.3	-5.1	5.0
O=C(Nc1ccccc1C(=O)Nc1ccncc1)c1cccc([N+](=O)[O-])c1	u	-6.9	0.3	12.6*	102.8	7.0	0.0
O=C(NCC(c1cccs1)N1CCOCC1)c1cccc([N+](=O)[O-])c1 (stereo not given)	2.8	-0.7	20.9	53.1*	102.1	10.7	-2.5
COc1cccc(NC(=O)CN(C)S(=O)(=O)c2ccc3c(c2)NC(=O)CS3)c1	-7.9	-1.0	2.1	11.7	93.3	-5.2	3.5
O=C(Nc1ccc(Nc2ccccc2)cc1)C1CC1	-1.3	1.3	-3.8	7.5*	78.0	-7.6	7.0
Cc1ccccc1OCC(=O)Nc1nc2ccccc2[nH]1	4.7	-1.3	-16.4	9.9	96.7	-10.4	x
COc1cc(CCCN2C(N)=NC[C@H]2Cc2ccc(O)cc2)cc(OC)c1OC	1.0	0.3	8.0	0.7	100.2	-11.6	x
CCOc1ccc(OCCCC(=O)NC2=NCCS2)cc1	1.0	-4.7	u	4.6	96.9	-4.4	x
Cc1ccc(C(=O)Nc2ccc(N3CCCCC3)cc2)cc1	x	-1.4	x	9.9*	93.8	-6.5	3.4
CCOC(=O)C(=O)N=Nc1c(O)[nH]c2ccccc12	-6.0	-3.1	6.0	-1.6	96.7	-6.2	1.4
